Source: PubChem (Sanford-Burnham Center for Chemical Genomics)
tim10-1 inh: tim10-1 yeast growth inhibition; S. cerevisiae tim10-1 ts strain growth, BacTiter-Glo, 24 h; inhibition, % at 20 µM; 330,000 compounds, 2.2% hits;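 active means inhibition of at least 40%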;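 further: mutant grown at 25 °C; 0% = DMSO wells with yeast and 100% = wells holding no yeast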
MPTP inh: permeability transition pore inhibition | 360,000 compounds, 1.4% hits | inhibition, % at 10 µM | isolated mouse mitochondria, Ca2+ swelling absorbance, 30 min;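 active means inhibition of 50% or more, scaled per plate between neutral and stimulator controls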;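 further: 0% = DMSO wells given calcium and 100% = 1 mM EGTA wells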
Mdm2-MdmX inh: inhibitors of human Mdm2/MdmX interaction. O15151+Q00987. SaOS-2 split-luciferase Mdm2/MdmX complementation, luminescence. inhibition, % at 8 µM. 330,000 compounds, 3% hits. AID 485346;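 active means inhibition of at least 50% at 8 µM in the primary screen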
Target sequence (O15151 whole entry, looked up): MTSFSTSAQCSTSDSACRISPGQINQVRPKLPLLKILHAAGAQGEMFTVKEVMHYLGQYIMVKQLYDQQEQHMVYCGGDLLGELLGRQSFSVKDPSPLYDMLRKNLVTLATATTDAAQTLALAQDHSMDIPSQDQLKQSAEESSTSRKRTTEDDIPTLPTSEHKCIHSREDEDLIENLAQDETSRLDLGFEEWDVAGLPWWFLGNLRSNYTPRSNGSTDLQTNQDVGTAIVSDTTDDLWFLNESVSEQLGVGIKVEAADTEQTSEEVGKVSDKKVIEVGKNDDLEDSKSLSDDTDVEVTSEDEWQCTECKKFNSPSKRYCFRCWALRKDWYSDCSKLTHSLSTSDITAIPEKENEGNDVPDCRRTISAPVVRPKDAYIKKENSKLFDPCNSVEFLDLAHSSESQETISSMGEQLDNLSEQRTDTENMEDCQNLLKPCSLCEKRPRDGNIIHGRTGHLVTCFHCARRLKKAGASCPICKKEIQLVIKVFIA
Target sequence (Q00987 whole entry, looked up): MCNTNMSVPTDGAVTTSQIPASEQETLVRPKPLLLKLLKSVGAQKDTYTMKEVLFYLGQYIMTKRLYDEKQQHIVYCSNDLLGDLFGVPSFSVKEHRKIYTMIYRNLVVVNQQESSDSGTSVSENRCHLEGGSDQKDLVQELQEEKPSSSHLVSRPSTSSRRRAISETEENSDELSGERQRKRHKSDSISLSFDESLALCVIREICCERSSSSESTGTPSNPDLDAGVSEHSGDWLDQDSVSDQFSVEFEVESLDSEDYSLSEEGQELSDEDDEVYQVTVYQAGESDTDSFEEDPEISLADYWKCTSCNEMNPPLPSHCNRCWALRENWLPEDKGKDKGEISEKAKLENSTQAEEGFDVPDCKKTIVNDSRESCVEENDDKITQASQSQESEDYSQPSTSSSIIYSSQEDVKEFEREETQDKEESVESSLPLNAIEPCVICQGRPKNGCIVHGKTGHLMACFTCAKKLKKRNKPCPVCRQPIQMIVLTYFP
tim23-1 inh: growth inhibitors of tim23-1 mutant yeast; S. cerevisiae tim23-1 growth, BacTiter-Glo luminescence, 24 h; inhibition, % at 20 µM; 330,000 compounds, 1.3% hits; AID 463212;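 active means growth inhibition of the mutant yeast at or above 50%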;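 further: temperature-sensitive mutant grown at 25 °C; plate controls were DMSO-treated mutant yeast for no effect and medium wells lacking yeast for full effect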
TIM10 inh: TIM10 yeast growth inhibition; inhibition, % at 10 µM; 330,000 compounds, 1.4% hits; AID 463195; S. cerevisiae TIM10 strain growth, BacTiter-Glo luminescence, 24 h;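 active means inhibition of 40% or more at the single tested concentration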;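 further: wild-type TIM10 isogenic control strain grown at permissive 25 °C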
Mdm2 MdmX conf: confirmation of human Mdm2/MdmX interaction inhibitors; shares compounds with Mdm2-MdmX inh; Mdm2-MdmX binding, luminescent assay; 10,000 compounds, 55% hits; inhibition, % at 8 µM; in the data active means inhibition above about 40%
Full FLuc ctr: inhibits full-length luciferase, flagging false Mdm2/MdmX hits; shares compounds with Mdm2-MdmX inh; SaOS-2 full-length luciferase counterscreen, luminescence; inhibition, % at 8 µM; 6,200 compounds, 77% hits; AID 504607;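 active means mean inhibition at 8 µM reaching about 37%, which flags the compound as non-specific, limit read from the data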;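 further: p53-null SaOS-2 cells with luciferase driven by a doxycycline-inducible promoter; compound on cells about two nights before reading with doxycycline added after day one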
Rh123 counter: Rhodamine 123 counter-screen of mitochondrial pore hits | 5,000 compounds, 78% hits | shares compounds with MPTP inh | isolated mitochondria, membrane potential, Rhodamine 123 fluorescence | inhibition, % at 10 µM; in the data active means inhibition above about 22%;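 further: 0% = DMSO vehicle and 100% = positive control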
MPTP swell DR: dose response confirmation of mitochondrial permeability transition pore inhibitors; shares compounds with MPTP inh; isolated mitochondria swelling, absorbance; IC50, µM; 780 compounds, 58% hits; in the data active means IC50 below about 20 µM
MPTP counter DR: active in counter-screen for permeability transition pore inhibitors; IC50, µM; 780 compounds, 49% hits; isolated mitochondria counterscreen, fluorescence read-out; shares compounds with MPTP inh; in the data active means IC50 below about 80 µM
* hit, by the source's call; i = inactive; x = no result shown. Most compounds without a hit are left out; they make up all but 6.3% or so of the library.

SMILES	tim10-1 inh	MPTP inh	Mdm2-MdmX inh	tim23-1 inh	TIM10 inh	Rh123 counter	others
O=C(Nc1cc(C(F)(F)F)cc(C(F)(F)F)c1)Nc1cnn(-c2ccc([N+](=O)[O-])cc2)c1C(F)(F)F	10	88*	100*	9	23	63*	Mdm2 MdmX conf=93*;Full FLuc ctr=60*
O=C1C=CN(C2OC(CO)C(O)C2O)C(=O)C1 (configuration not stated)	x	0	x	x	x	x
O=c1cc(CN2CCN(c3ccc(Cl)c(Cl)c3)CC2)c2c(ccc3ccccc32)o1	x	2	x	x	x	x
O=c1[nH]c(=O)n2ncnc2[nH]1	x	0	x	x	x	x
COc1ccc(OCCSCc2nnc(NC(=O)Nc3ccc(Cl)cc3)s2)cc1	16	94*	63*	-1	-11	71*	Mdm2 MdmX conf=3
CC(=O)NS(=O)(=O)c1ccc(Nc2ccc([N+](=O)[O-])c3nonc23)cc1	8	4	15	10	16	x
Cc1[nH]c2ccccc2c1C(C[N+](=O)[O-])c1ccco1 (configuration not stated)	19	0	6	9	12	x
O=C(Nc1cccc(Cl)c1)Nc1nnc(-c2ccncc2)s1	-17	101*	100*	-21	6	55*	Mdm2 MdmX conf=98*;Full FLuc ctr=56*
Cc1ccc2c(=O)n3c(nc2c1)C(Cc1ccccc1)NC(=O)c1cc(Cl)ccc1-3 (configuration not stated)	9	x	-24	26	7	x
CC(=O)Nc1ccc(NC(=O)Nc2cccc(Cl)c2)cc1	6	0	2	0	8	x
CCC(=NC(C)c1ccccc1)c1c(O)n(C)c(=O)n(C)c1=O (configuration not stated)	-2	67*	25	12	-3	33*
CC(=O)c1ccc(NC(=O)Nc2cccc(Cl)c2)cc1	-8	101*	-90	7	7	88*
CC1CC(C)CN(Cc2nc(N)nc(Nc3ccc4ccccc4c3)n2)C1 (configuration not stated)	18	63*	62*	9	6	-11	Mdm2 MdmX conf=67*;Full FLuc ctr=57*;MPTP swell DR=>100;MPTP counter DR=>80
Cc1ccc(NS(=O)(=O)c2ccc(Cl)c(C(=O)Nc3ccccc3-c3nc4ccccc4[nH]3)c2)cc1C	20	88*	61*	18	-1	58*	Mdm2 MdmX conf=77*;Full FLuc ctr=51*
O=c1oc2ccccc2c2c1C(c1ccc(Cl)cc1)Nc1ccc3ccccc3c1-2 (configuration not stated)	9	1	46	4	-2	x
CCCCCCc1cc2cc(C(=O)Nc3cccc(OC)c3)c(=O)oc2cc1O	16	56*	95*	9	-21	21*	Mdm2 MdmX conf=4
COc1ccc(-c2csc(NC(=O)c3ccccc3NS(=O)(=O)c3ccc(C)cc3)n2)cc1	18	104*	83*	26	27	6	Mdm2 MdmX conf=65*;Full FLuc ctr=54*
COc1ccc(-c2nc3ccc(Cl)cn3c2Cc2cccc(F)c2)cc1OC	x	1	x	x	x	x
CN(C)c1nn(C(=O)Nc2cccc(C(F)(F)F)c2)cc1-c1ccccc1	23	90*	2	14	0	101*
COc1ccc(C(=O)Oc2cc(N)n(S(=O)(=O)c3ccc(C)cc3)n2)cc1	23	0	1	29	36	x
O=C(NC1CC1)c1ccc(NC(=O)C2CCCCC2)cc1	x	-1	x	x	x	x
O=C(Nc1cccc(Cl)c1)Nc1nnc(CSCCOc2ccc(Cl)cc2)s1	17	92*	99*	-6	0	92*	Mdm2 MdmX conf=90*;Full FLuc ctr=23
CC(C)c1ccc(C2C3=C(CC(C)(C)CC3=O)NC3=C2C(=O)c2ccccc23)cc1 (configuration not stated)	16	84*	73*	14	15	61*	Mdm2 MdmX conf=26
Cc1c(CCOC(=O)CC23CC4CC(CC(C)(C4)C2)C3)sc[n+]1CC(=O)c1ccccc1	3	68*	54*	11	11	24*	Mdm2 MdmX conf=14
O=C(Nc1ccccc1)Nc1cccc(Cl)c1	-17	96*	-19	-9	-11	87*
SMILES	tim10-1 inh	MPTP inh	Mdm2-MdmX inh	tim23-1 inh	TIM10 inh	Rh123 counter	others
Cc1cc(=O)n(C(C)c2ccccc2)n1C(C)c1ccccc1 (configuration not stated)	x	0	x	x	x	x
CC1=CC(C)(C)N(C(=O)CNC2CCCCC2)c2cc(C)ccc21	24	2	19	16	23	x
COCCn1c(=S)[nH]c2cc(C(=O)N3CCc4ccccc43)ccc2c1=O	9	9	-1	-19	-1	x
CCCCCCCCNC(C)C(O)c1ccc(SC(C)C)cc1 (configuration not stated)	21	86*	95*	38	-81	11	Mdm2 MdmX conf=15
C[C@@H](NCCc1ccc(O)cc1)[C@@H](O)c1ccc(O)cc1	-32	-1	-10	-47	-96	x
Cc1cccc(NC(=O)COC(=O)CN2C(=O)c3ccccc3C2=O)c1	x	0	x	x	x	x
CC1=C(C(=O)N(C(C)C)C(C)C)CC(CC(=O)NC(c2ccccc2)c2ccccc2)C(=O)N1CCC1=CCCCC1 (configuration not stated)	x	0	x	x	x	x
Cc1sc2ncnc(NCc3cccs3)c2c1C	20	92*	52*	25	20	92*	Mdm2 MdmX conf=28
Cc1cccc(C)c1OCC(=O)Nc1ccncc1	-10	-1	20	13	-6	x
CCOC(=O)N1CCc2c(sc(NC(C)=O)c2C(N)=O)C1	-14	-1	13	-4	0	x
Cc1cc2ncn(/N=C/c3cccnc3)c2cc1C	8	-3	-11	-3	8	x
CCN(C[C@H]1N[C@@](Cc2ccccc2)(C(=O)OC)[C@H]2C(=O)N(Cc3ccccc3)C(=O)[C@@H]12)C(=O)Nc1ccc(Cl)cc1	18	63*	66*	23	13	100*	Mdm2 MdmX conf=48*;Full FLuc ctr=56*
O=C(c1ccc(S(=O)(=O)c2ccccc2Cl)c([N+](=O)[O-])c1)N1CCCCCC1	36	79*	51*	35	21	49*	Mdm2 MdmX conf=25
CCc1nc2ccc(C(=O)Nc3cccc(NS(C)(=O)=O)c3)cn2c1N(CC)Cc1cccc(Br)c1	x	2	x	x	x	x
CN(NC(=O)Nc1ccc(Cl)cc1)c1ncc(C(F)(F)F)cc1Cl	6	88*	23	17	21	91*
O=C(CCc1nc(-c2ccccc2F)no1)Nc1ccc(Oc2ccccc2)cc1	15	107*	61*	13	25	94*	Mdm2 MdmX conf=23;Full FLuc ctr=52*
Cc1cc2oc3cc(NCCC4CCCN4C)ccc3c(=O)c2cc1C (configuration not stated)	14	94*	82*	17	22	-23	Mdm2 MdmX conf=-31
CCOc1cc(N2CCOCC2)c(OCC)cc1NC(=O)COc1ncnc2ccccc12	4	1	4	6	-1	x
O=C(O)CCCN1C(=O)C2C3CCC(C3)C2C1=O (configuration not stated)	x	-2	x	x	x	x
Cc1cc(O)c(C(=O)Nc2cccc(Cl)c2)c(=O)n1C	16	1	41	10	-18	x
